# Assay outcomes as filed in PubChem.
# HSF1 activator – increases HSF-1 driven luciferase reporter signal. NIH3T3-HGL HSF-1 luciferase reporter, MG132, 8 h; 100% = twice DMSO control signal. AID 504408. hit rate 1.7% among 300,000. activation, % at 9 µM;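 active = mean replicate activation of at least 50% with a set share of replicates each reaching 50%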
# HSF1 inh – HSF1 inhibition | activity change, negative = inhibition, % at 7.5 µM (by protocol) | AID 2098 | NIH3T3-HGL HSE-luciferase, MG132-induced, luminescence 8 h; hits give low values | hit rate 0.77% among 300,000;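 active = more than half of replicate wells show activity change below -50%, luminescence cut by over half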;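 also: luciferase reports HSF-1 transcriptional activity via heat shock element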
# esBAF inh – SWI/SNF esBAF complex inhibition. mouse ES cells, Bmi1-luciferase knock-in reporter, 24 h; 100% = twice the neutral-well signal. reporter increase, % at 12.5 µM. hit rate 2% among 350,000. AID 602393; in the data active = activation above about 40%;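 also: a rise in the Bmi1 reporter signal indicates esBAF inhibition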
# Wnt bcat act – activates Wnt/beta-catenin signaling in a reporter cell assay; activator, plate reader; activation, % at 9.35 µM; hit rate 1.2% among 300,000; AID 743398; in the data active = activation above about 30%, passing the limit was not always enough
# MITF TRPM1 HTS – increases MITF-driven TRPM1 promoter luciferase signal. activation, % at 12.5 µM. SK-MEL-5 TRPM1-promoter luciferase, 24 h; % of positive control, neutral wells = 0. hit rate 0.75% among 300,000. AID 588334;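 active = mean activation of at least 80% with every replicate also reaching 80%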
# SMARCA2 activ – SMARCA2 function activation, primary screen. MG213 cells, MMTV-luciferase reporter, dexamethasone, overnight. activation, % at 9.1 µM. hit rate 1% among 370,000; in the data active = activation above about 7.8%
# A number is an active result; - = inactive; ? = inconclusive; . = no result shown. Rows were chosen to be rich in hits. Some 4.3% of all compounds tested hit in one or more screens of this group.
SMILES,HSF1 activator,HSF1 inh,esBAF inh,Wnt bcat act,MITF TRPM1 HTS,SMARCA2 activ
CC(=O)c1ccc(N2Cc3ccccc3C2=NC(=O)c2cccs2)cc1,-,-,-,?,94,-
CCC(=O)Nc1ccc2c(c1)C(=O)N(C)C[C@@H](OC)[C@@H](C)CN(C(=O)CN1CCOCC1)[C@@H](C)CO2,.,.,-,.,.,.
COc1ccccc1OCC(=O)N/N=C1\CCc2ccccc21,-,-,46,.,-,-
COc1ccc2nc(Sc3c([N+](=O)[O-])nc(C)n3Cc3ccccc3)[nH]c2c1,107,-,.,-,.,-
COC(=O)Cc1ccc(NC(=O)c2cccs2)cc1,-,-,49,-,-,-
C/C(CC(=O)Nc1ccc2ccccc2c1)=N\NC(=O)c1cnccn1,74,-,-,.,-,-
C[C@H](CO)N1C[C@H](C)[C@H](CN(C)C(=O)Nc2ccc3c(c2)OCO3)Oc2c(NS(=O)(=O)c3ccccc3)cccc2C1=O,.,.,68,.,.,.
COc1ccccc1OCc1cc(C(=O)N(C)CCC2CCOCC2)no1,.,.,54,40,.,-
C=CCOc1ccn(C)c(=O)n1,-,-55,.,-,-,-
CC(=O)Oc1oc(-c2ccccc2)nc1C=Nc1ccccc1,-,-,.,.,-,-
Cc1ccccc1NC(=O)C1CCCN1S(=O)(=O)c1cccc2cccnc12 (stereo unspecified),-,-,-,.,-,.
O=C(CSc1ccccc1)Nc1ccc2sccc2c1,-,-,-,-,-,-
O=C(Nc1ccc(NC(=O)c2ccccc2Br)cc1)c1ccccc1,-,-,42.2,-,-,-
COc1ccc(-c2ccc(C(=O)Nc3ccccc3)c3occc23)c(C)c1,.,.,86,-,.,-
CC(=O)NC1=C(NC2CCS(=O)(=O)C2)C(=O)c2ccccc2C1=O (stereo unspecified),-,-,-,-,-,-
CCN(CC)S(=O)(=O)c1ccc2oc(Nc3ccccc3)nc2c1,?,-,70.5,-,-,-
Cn1c(NCc2ccccc2O)nc2ccccc21,-,-,53,-,?,-
C[C@H]1CCCCO[C@@H](CN(C)C(=O)C2CCCCC2)[C@@H](C)CN([C@@H](C)CO)C(=O)c2cc(NC(=O)CCC(F)(F)F)ccc2O1,.,.,-,.,.,.
C[C@H]1CN([C@@H](C)CO)C(=O)c2cc(NC(=O)Nc3ccc4c(c3)OCO4)ccc2O[C@H]1CN(C)CC1CCCCC1,.,.,-,.,.,.
C=CCN(C(=O)CCC(=O)Nc1cc(C)on1)C(C(=O)NC(C)(C)C)c1cccc(OC)c1OC (stereo unspecified),83,-,-,-,.,-
Cc1ccc(-c2cn(-c3ccccc3)c(=S)[nH]2)cc1C,-,-61,?,38,123,-
COc1ccc(CN(C)C[C@H]2Oc3c(NC(=O)Nc4ccc(F)cc4)cccc3C(=O)N([C@H](C)CO)C[C@@H]2C)cc1,.,.,-,.,.,.
CCN(CC)C(=O)CSc1nc2c(sc(=S)n2CC)c(=O)n1-c1ccccc1,-,-,-,.,-,-
CCCC#Cc1cnc2c(c1)C(=O)N([C@H](C)CO)C[C@@H](C)[C@@H](CN(C)C(=O)c1ccccc1)O2,.,.,-,.,.,.
Cc1ccc2nc(SCc3ccc([N+](=O)[O-])cc3)[nH]c2c1,82,-,-,.,-,-
SMILES,HSF1 activator,HSF1 inh,esBAF inh,Wnt bcat act,MITF TRPM1 HTS,SMARCA2 activ
O=C(Nc1ccc2ccccc2c1)c1ccccc1[N+](=O)[O-],.,.,51,-,-,-
CSc1n[nH]c(-c2ccc(C(F)(F)F)cc2)n1,-,-,41,-,-,-
Oc1c(C=C2N=c3ccccc3=N2)sc(=S)n1-c1ccc(F)cc1,-,-,-,-,-,-
COc1cccc(-c2cc(C(=O)Nc3ccccc3)c3ccccc3n2)c1,-,-,.,-,.,-
CNC[C@H]1Oc2ccc(NC(=O)C3CCCCC3)cc2CC(=O)N([C@@H](C)CO)C[C@@H]1C,.,.,-,.,.,.
Cc1ccc(S(=O)(=O)N2CCOCC2)cc1NC(=O)COC(=O)c1cccnc1Cl,53.6,-,.,-,-,-
COc1ccc(C2=Nc3ccccc3N(C(=O)c3cccnc3)C2C(=O)NC(C)(C)C)cc1 (stereo unspecified),.,.,.,-,.,-
C[C@@H]1CCCCO[C@@H](CN(C)C(=O)c2ccccc2)[C@@H](C)CN([C@@H](C)CO)C(=O)c2cc(NC(=O)Nc3ccccc3)ccc2O1,.,.,-,.,.,.
